Experimental data from PubChem BioAssay (NCATS).
Inconclusive results are not listed. The source made the active and inactive calls. Unless noted, calls follow the shape of the dose curve; as a rule, active = well fitted curve in the direction sought with a large enough effect; inconclusive = small, poorly fitted or top-dose-only effect, or another doubt; inactive = no such curve, though single readings can be large; an effect the other way counts as inactive or inconclusive.

How the values were obtained:
[1] = test system: Es-2; experiment: Primary qHTS to identify gynecologic anti-cancer compounds using libraries of approved drugs and bioactive compounds (AID 1345084); conditions: Gynecologic cancer cell panel viability, ATPlite luminescence, 48 h; series mostly up to 57.5 µM; also: nearly all actives have a fitted effect of over 55% in size; also: potency is read from the fitted curve at half-maximal effect
In short: (§1)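 In this quantitative HTS, cell killing is estimated from loss of ATP-dependent luciferase light. Cells see five compound concentrations over a 48 h exposure.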

[2] = test system: HeLa; experiment: as above; conditions: Gynecologic cancer cell panel viability, ATPlite luminescence, 48 h; series mostly up to 57.5 µM
In short: as §1

[3] = test system: Hek293T; experiment: as above; conditions: Gynecologic cancer cell panel viability, ATPlite luminescence, 48 h, control line for the selectivity index; series mostly up to 57.5 µM
In short: as §1

[4] = test system: JEG-3; experiment: as above; conditions: Gynecologic cancer cell panel viability, ATPlite luminescence, 48 h; series mostly up to 57.5 µM
In short: as §1

[5] = test system: PA-1; experiment: as above; conditions: Gynecologic cancer cell panel viability, ATPlite luminescence, 48 h; series mostly up to 57.5 µM
In short: as §1

[6] = test system: SKOV3; experiment: as above; conditions: Gynecologic cancer cell panel viability, ATPlite luminescence, 48 h; series mostly up to 57.5 µM
In short: as §1

[7] = test system: Tov-21-G; experiment: as above; conditions: Gynecologic cancer cell panel viability, ATPlite luminescence, 48 h; series mostly up to 57.5 µM
In short: as §1

[8] = test system: Tov112D; experiment: as above; conditions: Gynecologic cancer cell panel viability, ATPlite luminescence, 48 h; series mostly up to 57.5 µM
In short: as §1

[9] = Drug repurposing screens with cells derived from glioblastoma tumor samples (AID 1345199); conditions: GBM patient neurospheres viability, ATP luminescence, 48 h; also: nearly all actives have a fitted effect of over 40% in size; also: potency is read from the fitted curve at half-maximal effect; as to activity, negative = cell killing: % is scaled to controls: 0 for no effect and ±100 for the full control effect
In short: (§2)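 Primary testing used CD133+ neurospheres from four GBM patients, seven concentrations, 48 h exposure and ATP-based viability; confirmation added three slower-growing patient lines.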

[10] = test system: astro; experiment: as above; conditions: viability, ATP luminescence, 48 h; series mostly up to 45.9 µM
In short: as §2

[11] = test system: OV90; experiment: Primary qHTS to identify gynecologic anti-cancer compounds using libraries of approved drugs and bioactive compounds (AID 1345084); conditions: Gynecologic cancer cell panel viability, ATPlite luminescence, 48 h; series mostly up to 57.5 µM; also: nearly all actives have a fitted effect of over 55% in size; also: potency is read from the fitted curve at half-maximal effect
In short: as §1

[12] = biological target: Nuclear receptor subfamily 1 group I member 2 (Rattus norvegicus) (UniProt Q9R1A7); experiment: qHTS assay for small molecule activators of the rat pregnane X receptor (rPXR) signaling pathway (AID 651751; call rule not given here; also: 0% is about no effect); conditions: rPXR reporter cells, luciferase (One-Glo), 24 h
Sequence of Nuclear receptor subfamily 1 group I member 2 (Rattus norvegicus) (Q9R1A7 whole entry, looked up): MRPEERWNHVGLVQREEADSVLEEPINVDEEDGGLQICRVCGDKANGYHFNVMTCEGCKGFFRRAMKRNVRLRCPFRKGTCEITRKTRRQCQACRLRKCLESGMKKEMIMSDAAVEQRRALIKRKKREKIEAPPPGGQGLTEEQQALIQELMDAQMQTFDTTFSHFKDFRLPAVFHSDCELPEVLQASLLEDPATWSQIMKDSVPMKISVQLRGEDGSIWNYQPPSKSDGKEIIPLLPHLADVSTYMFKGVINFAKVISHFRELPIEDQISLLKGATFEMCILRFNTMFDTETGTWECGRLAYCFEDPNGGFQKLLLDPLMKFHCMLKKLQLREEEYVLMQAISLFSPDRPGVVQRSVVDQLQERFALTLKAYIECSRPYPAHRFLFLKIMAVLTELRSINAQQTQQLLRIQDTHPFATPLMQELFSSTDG

[13] = qHTS assay for small molecule activators of the human pregnane X receptor (PXR) signaling pathway (AID 720659; call rule not given here; also: 0% is about no effect)
[14] = qHTS assay to identify inhibitors of the type 1 interferon - major histocompatibility complex class I in skeletal muscle: Counter screen cell viability and HiBit confirmation (AID 1347412); conditions: iHSKM muscle cells + IFN-b, HiBiT or CellTiter-Glo, 24 h; also: potency is read from the fitted curve at half-maximal effect; nearly all actives have a fitted effect of over 60% in size
In short: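 Human myoblast knock-in line, 4.0 ng/ml IFN-beta stimulation, 24 h compound treatment. Endpoints: HiBiT lytic luminescence (HLA-B level) and CellTiter Glo (ATP). Dosing 12 concentrations, 3-fold steps, 46 uM highest final.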

[15] = at 45.9 µM (top of the series), tumour line B
[16] = at 45.9 µM (top of the series), tumour line D
[17] = at 21.2 µM (top of the series), tumour line B
[18] = at 21.2 µM (top of the series), tumour line D
[19] = at 46 µM (top of the series), tumour line A
[20] = at 108 µM (top of the series), tumour line B
[21] = at 108 µM (top of the series), tumour line D
[22] = at 91.6 µM (top of the series), tumour line B
[23] = at 91.6 µM (top of the series), tumour line D

CN1CCC(N(Cc2ccccc2)c2ccccc2)CC1
inactive: Potency [1] | Potency [2] | Potency [3] | Potency [4] | Potency [5] | Potency [6] | Potency [7] | Potency [8]

CC1COC2(c3ccccc3Cl)c3cc(Cl)ccc3NC(=O)CN12 (configuration not stated)
inactive: Potency [1] | Potency [2] | Potency [3] | Potency [4] | Potency [5] | Potency [6] | Potency [7] | Potency [8]

CN1C2CCC(C)(C)C1CC(OC(=O)C(O)(c1cccs1)c1cccs1)C2 (configuration not stated)
inactive: Potency [1] | Potency [2] | Potency [3] | Potency [4] | Potency [5] | Potency [6] | Potency [7] | Potency [8]

Cc1c(Cl)c(=O)oc2cc(OP(=O)(OCCCl)OCCCl)ccc12
inactive: Potency [1] | Potency [2] | Potency [3] | Potency [4] | Potency [5] | Potency [6] | Potency [7] | Potency [8] | activity, negative = cell killing [9, 15] -10.4% | activity, negative = cell killing [9, 16] -23.1% | Potency [10]

CC(C)[N+](C)(CCC(C(N)=O)(c1ccccc1)c1ccccc1)C(C)C
inactive: Potency [1] | Potency [2] | Potency [3] | Potency [4] | Potency [5] | Potency [6] | Potency [7] | Potency [8] | activity, negative = cell killing [9, 17] -18% | activity, negative = cell killing [9, 18] -25.8% | Potency [10]

C=CCN1CC[C@]23CCCC[C@H]2[C@H]1Cc1ccc(O)cc13
inactive: Potency [1] | Potency [2] | Potency [3] | Potency [4] | Potency [5] | Potency [6] | Potency [7] | Potency [8] | activity, negative = cell killing [9, 19] 29%
active: Potency ([9]; tumour line B) 35.5 µM

C[C@H]1C(=O)O[C@@H]2CCN3CC=C(COC(=O)[C@](C)(O)[C@]1(C)O)[C@H]23
inactive: Potency [1] | Potency [2] | Potency [3] | Potency [4] | Potency [11] | Potency [5] | Potency [7] | Potency [8] | activity, negative = cell killing [9, 15] -12.9% | activity, negative = cell killing [9, 16] -22.3% | activity, negative = cell killing [9, 19] -27.9% | Potency [10] | max response [12] 0.678% | outcome [13]

Cc1ccc([N+](=O)[O-])[c]2c1[O][Hg]2
active: Potency [1] 5.62 µM | Potency [2] 20 µM | Potency [3] 5.62 µM | Potency [4] 3.55 µM | Potency [11] 12.6 µM | Potency [5] 2.82 µM | Potency [6] 3.98 µM | Potency [7] 2 µM | Potency [8] 5.62 µM | Potency ([14]; HiBiT) 6.25 µM | Potency ([14]; Viability) 14 µM

O=C(O)c1nn(Cc2ccc(Cl)cc2Cl)c2ccccc12
inactive: Potency [1] | Potency [2] | Potency [3] | Potency [4] | Potency [5] | Potency [6] | Potency [7] | Potency [8] | activity, negative = cell killing [9, 15] -14.7% | activity, negative = cell killing [9, 19] -31.3% | Potency [10]

CCC(=O)O[C@H]1CC[C@H]2[C@@H]3CCC4=CC(=O)CC[C@]4(C)[C@H]3CC[C@]12C
active: Potency [2] 3.55 µM | Potency [5] 15.8 µM | Potency ([9]; tumour line A) 14.1 µM
inactive: Potency [1] | Potency [3] | Potency [4] | Potency [6] | Potency [7] | Potency [8] | activity, negative = cell killing [9, 17] -4.44% | activity, negative = cell killing [9, 18] -24.6% | Potency [10] | outcome [13]

COc1cc(C[C@@H](C)N)c(OC)cc1C
inactive: Potency [1] | Potency [2] | Potency [3] | Potency [4] | Potency [5] | Potency [6] | Potency [7] | Potency [8] | activity, negative = cell killing [9, 20] -21.2% | activity, negative = cell killing [9, 21] -18.9% | Potency [10]
active: Potency ([9]; tumour line A) 31.6 µM

CN1C(=O)CN=C(c2ccccc2)c2cc([N+](=O)[O-])ccc21
inactive: Potency [1] | Potency [2] | Potency [3] | Potency [4] | Potency [11] | Potency [5] | Potency [7] | Potency [8] | activity, negative = cell killing [9, 15] 1.05% | activity, negative = cell killing [9, 16] -22.1% | activity, negative = cell killing [9, 19] -31.9% | Potency [10]

CN1C(=O)CN=C(c2ccccc2)c2cc(Cl)ccc21
inactive: Potency [1] | Potency [2] | Potency [3] | Potency [4] | Potency [11] | Potency [5] | Potency [7] | Potency [8] | activity, negative = cell killing [9, 15] -4.05% | activity, negative = cell killing [9, 16] -1.05% | Potency [10]

CN(C)CCc1c[nH]c2cccc(O)c12
inactive: Potency [1] | Potency [2] | Potency [3] | Potency [4] | Potency [11] | Potency [5] | Potency [7] | Potency [8] | activity, negative = cell killing [9, 22] -8.47% | activity, negative = cell killing [9, 23] -23.4% | Potency [10]

O=C(O)CCCCCCNC1c2ccccc2CCc2ccccc21
inactive: Potency [1] | Potency [2] | Potency [3] | Potency [4] | Potency [11] | Potency [5] | Potency [7] | Potency [8] | activity, negative = cell killing [9, 15] 2.2% | activity, negative = cell killing [9, 16] -6.72% | Potency [10]

C[C@]12Cc3nonc3C[C@@H]1CC[C@@H]1[C@@H]2CC[C@@]2(C)[C@H]1CC[C@]2(C)O
inactive: Potency [1] | Potency [3] | Potency [4] | Potency [11] | Potency [6] | Potency [7] | Potency [8] | activity, negative = cell killing [9, 15] -26.1%
active: Potency [2] 2.82 µM | Potency ([9]; tumour line A) 12.6 µM

CCOC(C(=O)OCCN(C)C)(c1ccccc1)c1ccccc1
inactive: Potency [1] | Potency [2] | Potency [3] | Potency [4] | Potency [5] | Potency [6] | Potency [7] | Potency [8]

C[C@H](CN1CCOCC1)C(C(=O)N1CCCC1)(c1ccccc1)c1ccccc1
inactive: Potency [1] | Potency [2] | Potency [3] | Potency [4] | Potency [5] | Potency [6] | Potency [7] | Potency [8] | activity, negative = cell killing [9, 20] -15.2% | activity, negative = cell killing [9, 21] -29.8% | Potency [10]
active: Potency ([9]; tumour line A) 35.5 µM

CC(C(O)c1ccccc1)N(C)C/C=C/c1ccccc1 (configuration not stated)
inactive: Potency [1] | Potency [2] | Potency [3] | Potency [4] | Potency [5] | Potency [6] | Potency [7] | Potency [8]

C=CC[C@]1(O)CC[C@H]2[C@@H]3CCC4=CC(=O)CCC4=C3C=C[C@@]21C
active: Potency ([9]; tumour line A) 17.8 µM
inactive: Potency [1] | Potency [2] | Potency [3] | Potency [4] | Potency [5] | Potency [7] | Potency [8] | activity, negative = cell killing [9, 15] -12.5%

O=C(O)Cc1ccccc1
inactive: Potency [1] | Potency [2] | Potency [3] | Potency [4] | Potency [5] | Potency [6] | Potency [7] | Potency [8] | activity, negative = cell killing [9, 15] -8.63% | activity, negative = cell killing [9, 16] -22.9% | activity, negative = cell killing [9, 19] -19.6% | Potency [10]

CC1N=C(N)OC1c1ccccc1 (configuration not stated)
inactive: Potency [1] | Potency [2] | Potency [3] | Potency [4] | Potency [5] | Potency [7] | Potency [8] | activity, negative = cell killing [9, 22] -8.97% | activity, negative = cell killing [9, 23] -16.1% | Potency [10]
active: Potency ([9]; tumour line A) 50.1 µM
